Experimental data: PubChem BioAssay (NCI)
Values joined by “and” are separate entries in the source; they are usually repeats but may differ in a detail not shown here. Identical values can stand only once. About 83,000 compounds went through this panel and 20% of them were active in at least one assay; those are over-represented in the sample as a whole.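 Method: cells in 96-well plates; compound added at one concentration; 48 h incubation; percent growth measured; values under 10 scored active.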 Active and inactive are the calls of the source. Where a SMILES comes first, the peptide text is derived from it.

Columns and labels:
Experiment in all cases: NCI-60 one-dose screen, 48 h (100 = growth as untreated, 0 = no growth, -100 = all killed)
NCI-H23 lung = conditions: 10 µM unless noted
NCI-H226 lung = conditions: 10 µM unless noted
NCI-H322M lung = conditions: 10 µM unless noted
HOP-62 NSCLC = conditions: 10 µM unless noted
NCI-H460 lung = conditions: 10 µM unless noted
HOP-92 NSCLC = conditions: 10 µM
NCI-H522 lung = conditions: 10 µM
A549/ATCC NSCLC = conditions: 10 µM unless noted
786-0 renal = conditions: 10 µM unless noted
COLO 205 colon = conditions: 10 µM unless noted
DU-145 prostate = conditions: 10 µM unless noted
K-562 leukemia = conditions: 10 µM unless noted
MALME-3M melanoma = conditions: 10 µM unless noted
MDA-MB-231 breast = conditions: 10 µM unless noted
RXF 393 renal = conditions: 10 µM unless noted
SF-268 CNS = conditions: 10 µM unless noted
SF-295 CNS = conditions: 10 µM unless noted
SF-539 CNS = conditions: 10 µM unless noted
UACC-257 melanoma = conditions: 10 µM unless noted
M14 melanoma = conditions: 10 µM unless noted

SMILES | growth (NCI-H23 lung) | growth (NCI-H226 lung) | growth (NCI-H322M lung) | growth (HOP-62 NSCLC) | growth (NCI-H460 lung) | growth (HOP-92 NSCLC) | growth (NCI-H522 lung) | growth (A549/ATCC NSCLC) | growth (786-0 renal) | growth (COLO 205 colon) | growth (DU-145 prostate) | growth (K-562 leukemia) | growth (MALME-3M melanoma) | growth (MDA-MB-231 breast) | growth (RXF 393 renal) | growth (SF-268 CNS) | growth (SF-295 CNS) | growth (SF-539 CNS) | growth (UACC-257 melanoma) | growth (M14 melanoma)
O=C1c2c(O)ccc(O)c2C(=O)c2c(NCCNCCO)ccc(NCCNCCO)c21 | -59% (active) and -79.5% (active) | -55.7% (active) and -60.1% (active) | -29.2% (active) and -9.24% (active) | -53.4% (active) and -65.5% (active) | -57% (active) and -52.8% (active) | -56.9% (active) | -91.7% (active) and -66.8% (active) | -51.4% (active) and -77.6% (active) | -15.8% (active) and -50.5% (active) | -69.5% (active) and -74.4% (active) | -36.8% (active) and -51.3% (active) | -5.45% (active) and -77.6% (active) | -64.6% (active) and -88.2% (active) | -84.3% (active) and -77.3% (active) | -86.4% (active) and -68.9% (active) | -73% (active) and -80% (active) | -37.8% (active) and -39.6% (active) | -38.4% (active) and -84% (active) | -4.02% (active) and -47.7% (active) | -79.7% (active) and -97.7% (active)
NC(Cc1ccccc1)C(=O)NC(Cc1ccccc1)C(=O)O (stereo not drawn) (H-Phe-Phe-OH; configuration not given here) | 97.1% (inactive) and 105% (inactive) | 95.6% (inactive) and 93% (inactive) | 94.6% (inactive) and 100% (inactive) | 91.1% (inactive) and 100% (inactive) | 104% (inactive) | 97.6% (inactive) | 87.3% (inactive) and 99.4% (inactive) | 90.2% (inactive) and 101% (inactive) | 111% (inactive) and 104% (inactive) | 107% (inactive) and 110% (inactive) | 111% (inactive) and 106% (inactive) | 97.9% (inactive) and 114% (inactive) | 99.4% (inactive) | 115% (inactive) and 108% (inactive) | 105% (inactive) | 101% (inactive) and 106% (inactive) | 107% (inactive) and 99.4% (inactive) | 101% (inactive) and 92.6% (inactive) | 88.2% (inactive) and 92.8% (inactive) | 103% (inactive) and 97.1% (inactive)
N#CC(C#N)N=Nc1ccc(Cl)cc1 | 36.5% (inactive) | 75.1% (inactive) | 93.2% (inactive) | 84.9% (inactive) | 91% (inactive) | -15.1% (active) | -12.4% (active) | 105% (inactive) | 59% (inactive) | -33.9% (active) | 68.2% (inactive) | 10.2% (inactive) | 15.6% (inactive) | 47.2% (inactive) | 61.4% (inactive) | 84.9% (inactive) | 94.7% (inactive) | 53.1% (inactive) | 20.8% (inactive) | 60.1% (inactive)
CCCCCCCCCCCCCCCCC(C(=O)O)C(O)(CC(=O)O)C(=O)O (stereo not given) | 105% (inactive) and -38.2% (active) | 107% (inactive) and -23.4% (active) | 120% (inactive) and 20% (inactive) | 102% (inactive) and -2.31% (active) | 105% (inactive) and 4.08% (active) | 112% (inactive) and -1.67% (active) | 90% (inactive) and -32.5% (active) | 106% (inactive) and 12.6% (inactive) | 99.7% (inactive) and 0.749% (active) | 114% (inactive) and -53.4% (active) | 124% (inactive) and -1.43% (active) | 90.9% (inactive) and 1.15% (active) | 108% (inactive) and -8.6% (active) | 126% (inactive) and 14.1% (inactive) | 98.4% (inactive) and 9.56% (active) | 116% (inactive) and 10% (inactive) | 15.4% (inactive) | 109% (inactive) and -20.3% (active) | 115% (inactive) and 18.2% (inactive) | 102% (inactive) and -34.8% (active)
Cc1cc(-c2ccc(N=Nc3ccc4c(S(=O)(=O)O)cc(S(=O)(=O)O)c(N)c4c3O)c(C)c2)ccc1N=Nc1ccc2c(S(=O)(=O)O)cc(S(=O)(=O)O)c(N)c2c1O | 81.7% (inactive) | 89.2% (inactive) | 119% (inactive) | 95.7% (inactive) | 111% (inactive) | 67.1% (inactive) | 85.6% (inactive) | 92.7% (inactive) | 101% (inactive) | 111% (inactive) | 105% (inactive) | 90.8% (inactive) | 107% (inactive) | 110% (inactive) | 101% (inactive) | 102% (inactive) | 93.7% (inactive) | 90.8% (inactive) | 105% (inactive) | 118% (inactive)
CN(C)c1ccc(/C=C\C(=O)c2ccccc2)cc1 | 98.4% (inactive) and 91% (inactive) and 97.5% (inactive) | 92.6% (inactive) and 98.6% (inactive) and 101% (inactive) | 97.2% (inactive) and 103% (inactive) and 88.5% (inactive) | 102% (inactive) and 101% (inactive) | 102% (inactive) and 99.8% (inactive) and 104% (inactive) | 103% (inactive) and 99.8% (inactive) and 86.1% (inactive) | 64.3% (inactive) and 60.4% (inactive) and 52.7% (inactive) | 67% (inactive) and 79.8% (inactive) and 82.4% (inactive) | 90.9% (inactive) and 89.7% (inactive) and 80.8% (inactive) | 104% (inactive) and 99.2% (inactive) | 86.8% (inactive) and 89.2% (inactive) and 79.1% (inactive) | 15.3% (inactive) and 26.7% (inactive) and 42.6% (inactive) | 87.5% (inactive) and 84.4% (inactive) and 83% (inactive) | 104% (inactive) and 84.4% (inactive) and 105% (inactive) | 92.4% (inactive) and 102% (inactive) | 92.4% (inactive) and 90% (inactive) and 85.2% (inactive) | 66.3% (inactive) and 91.5% (inactive) and 98% (inactive) | 88% (inactive) and 95.7% (inactive) and 94.4% (inactive) | 83.8% (inactive) and 92.7% (inactive) and 98.1% (inactive) | 89.7% (inactive) and 79.2% (inactive) and 72.5% (inactive)
O=C1CSC2=NCCN12 | 87.7% (inactive) and 90% (inactive) | 102% (inactive) and 85.5% (inactive) | 102% (inactive) and 94.5% (inactive) | 90.9% (inactive) and 95.9% (inactive) | 96.3% (inactive) and 99.3% (inactive) | 112% (inactive) and -2.23% (active) | 59.3% (inactive) and 99.1% (inactive) | 92.9% (inactive) and 113% (inactive) | 80.7% (inactive) and 61.7% (inactive) | 104% (inactive) and 127% (inactive) | 111% (inactive) and 107% (inactive) | 74.2% (inactive) and 76.4% (inactive) | 91.7% (inactive) and 120% (inactive) | 104% (inactive) and 103% (inactive) | 81.5% (inactive) and 98.4% (inactive) | 97.4% (inactive) and 96.9% (inactive) | 102% (inactive) and 81% (inactive) | 94.3% (inactive) and 91.7% (inactive) | 71.9% (inactive) and 103% (inactive) | 90.1% (inactive) and 91.6% (inactive)
O=c1n(CC2CO2)c(=O)n(CC2CO2)c(=O)n1CC1CO1 (stereo not given) | 69.2% (inactive) | 80.1% (inactive) | 70.4% (inactive) | 57% (inactive) | 19.2% (inactive) | 75.9% (inactive) | 45.1% (inactive) | 44.3% (inactive) | 44.7% (inactive) | 74.8% (inactive) | 25.7% (inactive) | 81.3% (inactive) | 70.7% (inactive) | 107% (inactive) | 64.2% (inactive) | 47.9% (inactive) | 13.9% (inactive) | 28.6% (inactive) | 61.4% (inactive) | 61.9% (inactive)
CC(C)(O)C(=O)O | 106% (inactive) | 102% (inactive) | 98.6% (inactive) | 99.9% (inactive) | 103% (inactive) | 91.7% (inactive) | 103% (inactive) | 102% (inactive) | 95.4% (inactive) | 104% (inactive) | 94.5% (inactive) | 123% (inactive) | 88.4% (inactive) | 86.4% (inactive) | 113% (inactive) | 103% (inactive) | 103% (inactive) | 101% (inactive) | 99.8% (inactive) | 101% (inactive)
